# In PubChem BioAssay (NCATS):
# Values joined by “and” are separate entries in the source; they are usually repeats but may differ in a detail not shown here. Identical values can stand only once. Results filed as inconclusive are left out. A number with no mark means an inactive call. Calls come from the whole dose curve; as a rule, active = well fitted inhibition curve with a large enough effect; inconclusive = small, poorly fitted or top-dose-only effect; inactive = flat fitted curve, though single readings scatter.
# Assay: Drug repurposing screens with cells derived from glioblastoma tumor samples (AID 1345199); note: nearly all actives have a fitted effect of over 40% in size
# Conditions: GBM patient neurospheres viability, ATP luminescence, 48 h; at 20 µM (top of the series); tumour line C
# How it was run: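 Primary testing used CD133+ neurospheres from four GBM patients, seven concentrations, 48 h exposure and ATP-based viability; confirmation added three slower-growing patient lines.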
# % is set by controls: 0 for no effect and ±100 for the full control effect.
row,SMILES,"activity, negative = cell killing [%]"
1,O=C1c2ccccc2C(=O)C1c1ccccc1,22.2
2,CC(=O)[C@H]1CC[C@H]2[C@@H]3C[C@H](C)C4=CC(=O)CC[C@]4(C)[C@H]3[C@@H](O)C[C@]12C,12.3
3,O=C(OCC(O)CO)c1ccccc1Nc1ccnc2cc(Cl)ccc12 (stereo unspecified),1.49
4,NCCc1ccn[nH]1,-4.24
5,CCCCOc1ccc(OCCCN2CCOCC2)cc1,-6.83

# Same assay, conditions: GBM patient neurospheres viability, ATP luminescence, 48 h; at 21.2 µM (top of the series); tumour line B
row,SMILES,"activity, negative = cell killing [%]"
1,O=C1c2ccccc2C(=O)C1c1ccccc1,-2.67
2,CC(=O)[C@H]1CC[C@H]2[C@@H]3C[C@H](C)C4=CC(=O)CC[C@]4(C)[C@H]3[C@@H](O)C[C@]12C,-24.6
3,O=C(OCC(O)CO)c1ccccc1Nc1ccnc2cc(Cl)ccc12 (stereo unspecified),-17
4,NCCc1ccn[nH]1,-2.24
5,C[C@]12CC[C@H]3[C@@H](CCC4=CC(=O)CC[C@@]43C)[C@@H]1CC[C@@H]2C(=O)CO,-21.2

# Same assay, conditions: GBM patient neurospheres viability, ATP luminescence, 48 h; at 21.2 µM (top of the series); tumour line D
row,SMILES,"activity, negative = cell killing [%]"
1,O=C1c2ccccc2C(=O)C1c1ccccc1,-10.9
2,NCCc1ccn[nH]1,2.99
3,C[C@]12CC[C@H]3[C@@H](CCC4=CC(=O)CC[C@@]43C)[C@@H]1CC[C@@H]2C(=O)CO,-27.5

# Same assay, conditions: GBM patient neurospheres viability, ATP luminescence, 48 h; at 45.9 µM (top of the series); tumour line B
row,SMILES,"activity, negative = cell killing"
1,CCCCCCCCCCCCCCCCCC(=O)OCC(O)CO (stereo unspecified),-5.26%
2,CN1[C@@H]2CC[C@H]1CC(OC(=O)c1c[nH]c3ccccc13)C2 (stereo partly specified),0.619%
3,CO/N=C1\CN(c2nc3c(cc2F)c(=O)c(C(=O)O)cn3C2CC2)CC1CN (stereo unspecified),-0.703%
4,CCN1CCC[C@H]1CNC(=O)c1c(OC)ccc(Br)c1OC,-5.99%
5,CC(C)COC(=O)c1ccc(N)cc1,-9.56%
6,O=C1OCCN1/N=C/c1ccc([N+](=O)[O-])o1,4.9%
7,C[C@]12C=CC(=O)C=C1CC[C@@H]1[C@@H]2[C@@H](O)C[C@@]2(C)[C@H]1CC[C@]2(O)C(=O)CO,-12.2%
8,O=C1OC(c2ccc(O)cc2)(c2ccc(O)cc2)c2ccccc21,-16.9%
9,COc1cccc2c1C(=O)c1c(O)c3c(c(O)c1C2=O)C[C@@](O)(C(=O)CO)C[C@@H]3O[C@H]1C[C@H](N)[C@H](O)[C@H](C)O1,-6.08%
10,COC1=CC(=O)C[C@@H](C)[C@]12Oc1c(Cl)c(OC)cc(OC)c1C2=O,-17.6%
11,CC(CCc1ccccc1)NCC(O)c1ccc(O)c(C(N)=O)c1 (stereo unspecified),-24.2%
12,CCCCC1=NC2(CCCC2)C(=O)N1Cc1ccc(-c2ccccc2-c2nn[nH]n2)cc1,-9.67%
13,C=CCc1ccc(O)c(OC)c1,-13.4%
14,C[C@]12CC[C@@H]3c4ccc(O)cc4CC[C@H]3[C@@H]1C[C@@H](O)[C@@H]2O,-9.53%
15,CC(=O)OCC(=O)NCCCOc1cccc(CN2CCCCC2)c1,0.906% and -1.58%
16,OC[C@H]1O[C@@H](n2cnc3c(=S)nc[nH]c32)[C@H](O)[C@@H]1O,-25.4%
17,CCCN1CCCC[C@H]1C(=O)Nc1c(C)cccc1C,-11.5%

# Same assay, conditions: GBM patient neurospheres viability, ATP luminescence, 48 h; at 45.9 µM (top of the series); tumour line D
row,SMILES,"activity, negative = cell killing"
1,CCCCCCCCCCCCCCCCCC(=O)OCC(O)CO (stereo unspecified),-15.3%
2,CN1[C@@H]2CC[C@H]1CC(OC(=O)c1c[nH]c3ccccc13)C2 (stereo partly specified),-12.6%
3,CO/N=C1\CN(c2nc3c(cc2F)c(=O)c(C(=O)O)cn3C2CC2)CC1CN (stereo unspecified),-7.84%
4,CCN1CCC[C@H]1CNC(=O)c1c(OC)ccc(Br)c1OC,-23.8%
5,CC(C)COC(=O)c1ccc(N)cc1,-18.7%
6,O=C1OCCN1/N=C/c1ccc([N+](=O)[O-])o1,-7.13%
7,C[C@]12C=CC(=O)C=C1CC[C@@H]1[C@@H]2[C@@H](O)C[C@@]2(C)[C@H]1CC[C@]2(O)C(=O)CO,-11.3%
8,O=C1OC(c2ccc(O)cc2)(c2ccc(O)cc2)c2ccccc21,-16.2%
9,COc1cccc2c1C(=O)c1c(O)c3c(c(O)c1C2=O)C[C@@](O)(C(=O)CO)C[C@@H]3O[C@H]1C[C@H](N)[C@H](O)[C@H](C)O1,-1.75%
10,COC1=CC(=O)C[C@@H](C)[C@]12Oc1c(Cl)c(OC)cc(OC)c1C2=O,-7.65%
11,CC(CCc1ccccc1)NCC(O)c1ccc(O)c(C(N)=O)c1 (stereo unspecified),-11.2%
12,CCCCC1=NC2(CCCC2)C(=O)N1Cc1ccc(-c2ccccc2-c2nn[nH]n2)cc1,-0.133%
13,C=CCc1ccc(O)c(OC)c1,1.72%
14,C[C@]12CC[C@@H]3c4ccc(O)cc4CC[C@H]3[C@@H]1C[C@@H](O)[C@@H]2O,-17.2%
15,CC(=O)OCC(=O)NCCCOc1cccc(CN2CCCCC2)c1,-12.4% and -6.14%
16,CCCN1CCCC[C@H]1C(=O)Nc1c(C)cccc1C,-25.5%
